# Measured values reported in PubChem BioAssay.
# Calls of active or inactive are those of the source.
# Assays:
# [1] = binders of probe aFSTL3 on microarray, primary screen, stem cell growth factor project, biochemical, small-molecule microarray, fluorescence 635/667 (AID 1064); conditions: higher = more signal;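 further: measures binding of the biotinylated anti-FSTL3 antibody to printed compounds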
# [2] = binders from COS7 lysate, DM2A8 probe, primary screen, torsin A project, cell lysate, small-molecule microarray, fluorescence 635/667 (AID 1065); conditions: higher = more signal, COS7 lysate expressing mutant human TOR1A
# [3] = binders of probe aFGF2 on microarray, primary screen, stem cell growth factor project, biochemical, small-molecule microarray, fluorescence 635/667 (AID 1067); conditions: higher = more signal;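 further: measures binding of biotinylated aFGF2 protein to printed compounds on slides; z-score merges feature fluorescence and signal-to-noise across triplicate slides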
# [4] = binders of probe aFGF10 on microarray, primary screen, stem cell growth factor project, biochemical, small-molecule microarray, fluorescence 635/667 (AID 1071); conditions: higher = more signal;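 further: score merges 667 nm spot intensity and signal to noise from triplicate slides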
# [5] = molecular target: Neurogenic locus notch homolog protein 2 (Homo sapiens) (UniProt Q04721); experiment: Notch2 binders on small-molecule microarrays, primary screen, biochemical, small-molecule microarray, 635 nm fluorescence, stem cell growth factors (AID 1073); conditions: Notch2 binding, higher = more signal
# [6] = molecular target: Pro-neuregulin-1, membrane-bound isoform (Homo sapiens) (UniProt Q02297); experiment: NRG1 binders on small-molecule microarrays, primary screen, psychiatric disease protein project, biochemical, small-molecule microarray, fluorescence 635/667 (AID 1075); conditions: NRG1 binding, 635 nm fluorescence, higher = more signal;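 further: score combines 667 nm spot fluorescence with signal to noise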
# [7] = tested on: Neuregulin-1 EGF-like domain; experiment: binders of neuregulin-1 EGF-like domain, primary screen, biochemical, small-molecule microarray, 635 nm fluorescence (AID 1081); conditions: small-molecule microarray binding, higher = more signal;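 further: binding of the protein to compounds printed on small-molecule microarray slides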
# [8] = FRG1 promoter luciferase signal modulators, primary screen, FRG1 inhibition for FSHD, cell-based, C2C12 myotubes, firefly/Renilla luciferase, luminescence (AID 1084); conditions: higher = more signal, called active from +8 up or from −8 down
# [9] = binders of probe aFST on microarray, primary screen, stem cell growth factor project, biochemical, small-molecule microarray, fluorescence 635/667 (AID 1086); conditions: higher = more signal;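 further: score merges 667 nm fluorescence with signal-to-noise of each printed compound spot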
# [10] = binders of probe aHhip on microarray, primary screen, stem cell growth factor project, biochemical, small-molecule microarray, fluorescence 635/667 (AID 1087); conditions: higher = more signal;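 further: score merges spot fluorescence at 667nm with spot signal to noise ratio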
# Neurogenic locus notch homolog protein 2 (Homo sapiens), sequence (Q04721 whole entry, looked up, canonical isoform): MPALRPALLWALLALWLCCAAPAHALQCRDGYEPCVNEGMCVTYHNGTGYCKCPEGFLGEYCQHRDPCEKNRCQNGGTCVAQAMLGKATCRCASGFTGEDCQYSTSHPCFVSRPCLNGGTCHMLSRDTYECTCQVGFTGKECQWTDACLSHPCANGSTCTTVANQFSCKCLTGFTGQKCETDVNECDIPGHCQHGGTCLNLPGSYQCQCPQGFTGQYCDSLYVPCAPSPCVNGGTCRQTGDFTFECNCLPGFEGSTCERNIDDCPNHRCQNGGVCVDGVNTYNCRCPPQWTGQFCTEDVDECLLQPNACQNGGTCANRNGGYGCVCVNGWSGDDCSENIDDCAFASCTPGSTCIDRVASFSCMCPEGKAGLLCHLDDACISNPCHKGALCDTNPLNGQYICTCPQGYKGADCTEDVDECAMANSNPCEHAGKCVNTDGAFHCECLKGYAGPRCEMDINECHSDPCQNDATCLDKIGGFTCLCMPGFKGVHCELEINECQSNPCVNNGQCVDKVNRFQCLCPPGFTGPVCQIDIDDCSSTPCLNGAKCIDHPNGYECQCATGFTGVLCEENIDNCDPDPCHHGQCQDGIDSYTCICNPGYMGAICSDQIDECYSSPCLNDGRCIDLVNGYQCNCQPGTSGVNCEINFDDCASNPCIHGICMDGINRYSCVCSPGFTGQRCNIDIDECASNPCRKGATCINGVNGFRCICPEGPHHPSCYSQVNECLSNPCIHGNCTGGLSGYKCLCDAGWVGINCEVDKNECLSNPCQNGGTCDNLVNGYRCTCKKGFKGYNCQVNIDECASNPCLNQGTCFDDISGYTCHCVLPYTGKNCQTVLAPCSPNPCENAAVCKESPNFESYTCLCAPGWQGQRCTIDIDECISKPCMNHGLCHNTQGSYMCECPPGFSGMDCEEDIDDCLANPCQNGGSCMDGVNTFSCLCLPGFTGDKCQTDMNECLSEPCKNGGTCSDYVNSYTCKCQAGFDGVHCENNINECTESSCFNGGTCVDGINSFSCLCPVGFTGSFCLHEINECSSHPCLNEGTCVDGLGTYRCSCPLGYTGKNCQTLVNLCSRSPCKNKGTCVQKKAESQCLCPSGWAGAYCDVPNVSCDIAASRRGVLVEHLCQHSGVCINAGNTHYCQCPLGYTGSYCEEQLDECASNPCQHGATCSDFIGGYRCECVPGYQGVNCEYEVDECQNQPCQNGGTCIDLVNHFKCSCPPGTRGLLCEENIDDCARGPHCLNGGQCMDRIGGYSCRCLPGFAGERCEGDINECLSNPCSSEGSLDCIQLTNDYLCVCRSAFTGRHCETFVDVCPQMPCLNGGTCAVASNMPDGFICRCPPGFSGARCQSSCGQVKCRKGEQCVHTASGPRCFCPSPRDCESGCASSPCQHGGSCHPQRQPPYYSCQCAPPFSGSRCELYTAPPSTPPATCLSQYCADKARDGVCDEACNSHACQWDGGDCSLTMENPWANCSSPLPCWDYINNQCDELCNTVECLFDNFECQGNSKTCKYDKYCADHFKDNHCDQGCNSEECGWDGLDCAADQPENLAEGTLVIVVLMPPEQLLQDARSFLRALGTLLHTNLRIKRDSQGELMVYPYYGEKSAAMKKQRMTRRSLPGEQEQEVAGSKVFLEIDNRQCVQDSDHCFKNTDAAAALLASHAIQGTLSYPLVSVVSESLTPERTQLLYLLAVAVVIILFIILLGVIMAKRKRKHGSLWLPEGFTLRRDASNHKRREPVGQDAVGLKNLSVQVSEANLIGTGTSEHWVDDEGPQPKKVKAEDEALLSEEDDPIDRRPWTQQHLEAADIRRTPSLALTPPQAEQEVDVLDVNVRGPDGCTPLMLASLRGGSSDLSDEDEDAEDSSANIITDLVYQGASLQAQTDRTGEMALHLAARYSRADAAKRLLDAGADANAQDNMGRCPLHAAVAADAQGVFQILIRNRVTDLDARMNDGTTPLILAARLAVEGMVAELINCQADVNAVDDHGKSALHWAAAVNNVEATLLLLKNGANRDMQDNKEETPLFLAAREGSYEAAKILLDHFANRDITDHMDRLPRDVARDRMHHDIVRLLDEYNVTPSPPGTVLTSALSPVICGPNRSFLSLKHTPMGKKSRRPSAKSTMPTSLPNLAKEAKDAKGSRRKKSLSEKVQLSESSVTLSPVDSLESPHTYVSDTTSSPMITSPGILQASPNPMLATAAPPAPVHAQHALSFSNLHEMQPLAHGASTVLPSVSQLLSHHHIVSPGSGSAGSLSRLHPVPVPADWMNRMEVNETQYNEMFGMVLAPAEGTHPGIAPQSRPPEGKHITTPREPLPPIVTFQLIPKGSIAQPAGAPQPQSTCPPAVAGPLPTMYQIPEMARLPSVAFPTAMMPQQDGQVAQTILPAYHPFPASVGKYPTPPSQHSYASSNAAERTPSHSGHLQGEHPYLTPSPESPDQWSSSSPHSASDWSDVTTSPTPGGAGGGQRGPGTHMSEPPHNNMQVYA
# Pro-neuregulin-1, membrane-bound isoform (Homo sapiens), sequence (Q02297 whole entry, looked up, the tested form may be a part, canonical isoform): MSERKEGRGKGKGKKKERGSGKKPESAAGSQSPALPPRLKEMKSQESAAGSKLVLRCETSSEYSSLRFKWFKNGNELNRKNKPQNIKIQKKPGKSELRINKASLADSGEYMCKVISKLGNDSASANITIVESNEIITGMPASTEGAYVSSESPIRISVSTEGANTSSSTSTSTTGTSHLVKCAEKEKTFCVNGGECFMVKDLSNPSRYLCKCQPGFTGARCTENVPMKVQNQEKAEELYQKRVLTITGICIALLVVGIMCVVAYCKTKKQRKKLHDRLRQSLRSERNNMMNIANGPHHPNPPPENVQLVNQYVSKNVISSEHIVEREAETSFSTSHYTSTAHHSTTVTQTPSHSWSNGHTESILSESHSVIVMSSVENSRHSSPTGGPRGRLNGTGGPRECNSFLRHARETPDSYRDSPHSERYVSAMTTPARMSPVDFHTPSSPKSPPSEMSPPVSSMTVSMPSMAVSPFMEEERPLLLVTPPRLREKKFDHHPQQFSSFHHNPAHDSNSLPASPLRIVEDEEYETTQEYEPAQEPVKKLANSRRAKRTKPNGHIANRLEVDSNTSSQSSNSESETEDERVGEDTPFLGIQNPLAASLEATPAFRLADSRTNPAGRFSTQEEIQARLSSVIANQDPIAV
SMILES,composite z-score [1],composite z-score [2],composite z-score [3],composite z-score [4],composite z-score [5],composite z-score [6],composite z-score [7],z-score [8],composite z-score [9],composite z-score [10]
CO[C@H]1O[C@H](CO)[C@@H](OC(=O)Nc2ccc3c(c2)OCO3)[C@H](OC(=O)Nc2ccc3c(c2)OCO3)[C@@H]1OC(=O)Nc1ccc2c(c1)OCO2,-0.202,0.584,0.256,1.21,1.26,1.78,1.2,2.2 (inactive),0.338,0.0818
Cn1cccc1C(O)C1C=CC2C(=O)N(c3ccccc3)C(=O)C2N1Nc1ccccc1 (stereo not given),-0.236,0.401,0.137,0.925,1.71,1.91,1.17,0.687 (inactive),0.706,-0.136
C=CC[C@]1(C(=O)N2CCOCC2)COC(c2ccc(OCCCO)cc2)=N1,0.0944,1.47,0.075,-0.151,0.0759,1.52,1.39,0.683 (inactive),0.219,-0.249
[N-]=[N+]=NCc1ccccc1[C@@H]1OC(c2ccc(OCCCO)cc2)=N[C@]1(CCS(=O)(=O)c1ccccc1)C(=O)O,0.561,-0.0845,0.0116,0.396,0.797,1.92,0.733,5.28 (inactive),0.641,-0.0994
O=C(Cc1ccccc1)[C@H]1C2C=CCCC(c3ccccc3)=C2CN1Cc1ccccc1 (stereo not given in full),-0.138,1.24,-0.085,0.0623,-0.0515,-0.473,-0.122,-1.2 (inactive),-0.205,0.0722
COCCOC(=O)N1C(=O)[C@@]2(c3cc(C#CCCO)ccc31)[C@H](C(=O)Nc1nc3ccccc3s1)[C@H]1C(=O)O[C@H](c3ccccc3)[C@H](c3ccccc3)N1[C@@H]2c1ccc(O)cc1,-0.223,0.9,-0.0403,0.83,1.53,1.07,0.72,-0.948 (inactive),0.346,0.0505
COCCOC(=O)N1C(=O)[C@@]2(c3cc(C#CC4(O)CCCCCC4)ccc31)[C@H](c1ccc(O)cc1)N1[C@H](c3ccccc3)[C@H](c3ccccc3)OC(=O)[C@H]1[C@@H]2C(=O)N1CCN(c2ncccn2)CC1,-0.133,0.837,0.0702,0.292,0.895,1.33,1.24,0.821 (inactive),0.756,0.132
CC(C)c1ccc(NN2C(C(O)c3ccc(C#N)cc3)C=CC3C(=O)N(c4ccccc4)C(=O)C32)cc1 (stereo not given),0.546,0.0853,0.105,1.15,1.72,1.87,1,-2.97 (inactive),1.8,-0.0704
CCCC=C(CCC)[C@@H](NS(=O)(=O)c1ccc(C(F)(F)F)cc1)c1ccccc1,-0.0179,-0.0296,0.143,-0.0601,0.0998,-0.152,0.428,1.75 (inactive),0.302,0.37
O=C1C2C=CC(C(O)c3cccc(O)c3)N(Nc3ccc([N+](=O)[O-])cc3)C2C(=O)N1c1ccccc1 (stereo not given),-0.171,0.325,-0.0133,0.765,0.719,0.0076,0.63,0.125 (inactive),0.441,-0.136
CCOC(=O)C[C@H]1[C@H](OC(=O)c2cc3ccccc3oc2=O)[C@@H](NC(=O)CC(C)C)c2cc(OCCCO)ccc2N1C(=O)c1ccc2ccccc2n1,-0.444,0.304,-0.132,0.945,1.09,0.594,1.1,0.159 (inactive),0.252,-0.199
COc1cc2c(cc1O)C(C1CC1)N(Cc1cccc(OC(F)(F)F)c1)CC2 (stereo not given),-0.119,0.257,-0.101,0.248,-0.725,1.39,0.857,0.329 (inactive),-0.182,0.132
CCCNC(=O)[C@@H]1c2ccccc2C(=O)N(Cc2ccc(OC(F)(F)F)cc2)[C@H]1c1ccc(CO)cc1,0.193,-0.392,0.0295,0.0505,0.634,0.33,1.24,-1.88 (inactive),0.0347,-0.0237
CC(C)=C1C(=O)C(c2ccccc2)=C2CN3C(=O)N(CCc4ccccc4)C(=O)[C@]3(Cc3ccc(C(F)(F)F)cc3)[C@H]21,1.11,-0.192,0.0977,-0.122,0.816,0.757,0.844,0.845 (inactive),0.693,0.281
NCCCCCCNC(=O)[C@@H]1C[C@@H]2C(=O)N[C@@H](CCCCN)C(=O)N2[C@@H]1c1ccc(O)cc1,0.208,0.301,-0.0313,0.469,0.147,2.01,1.25,0.598 (inactive),0.077,-0.149
C#CCN([C@@H](Cc1ccccc1)C(=O)OC)[C@@H](/C=C/C1CC1)[C@H](O)Cc1ccccc1,1.2,0.0218,-0.114,-0.181,-0.875,-0.445,-0.351,-4.13 (inactive),-0.283,-0.169
COC(=O)[C@@H]1N=C(c2ccc(OCCCO)cc2)O[C@@H]1c1ccccc1,0.497,-0.0336,-0.103,-0.789,-0.997,0.403,0.326,7.16 (inactive),-0.456,0.176
CS(=O)(=O)CCOC(=O)C1=CC(c2ccc(CO)cc2)=CC(C2CC2)N(Cc2sc3ccccc3c2Cl)C=C1C(=O)OCCS(C)(=O)=O (stereo not given),-0.0385,0.569,-0.0746,0.165,0.87,1.77,0.962,-1.06 (inactive),0.223,0.316
COc1cc(NN2C(C(O)c3cc(OC)c(OC)c(OC)c3)C=CC3C(=O)N(C)C(=O)C32)cc(OC)c1OC (stereo not given),-0.0324,0.427,-0.0613,0.899,1.34,1.98,1.23,0.78 (inactive),0.572,0.12
Cc1ccc(NN2C(C(O)c3c(F)cccc3Cl)C=CC3C(=O)N(C4CCCCC4)C(=O)C32)cc1 (stereo not given),1.14,0.44,0.0749,0.507,1.55,1.46,1.06,0.0701 (inactive),0.697,-0.254
CC1CC/C=C\[C@H]2OC34C=CCN(Cc5ccccc5)C(=O)[C@H]3N(C(CO)C(C)C)C(=O)[C@@H]4C2C(=O)O1 (stereo not given in full),0.342,-0.153,-0.049,-0.0095,-0.68,0.491,1.39,1.32 (inactive),-0.368,-0.0169
CCCCCC1=C2CNC(C)(C(=O)OC)C=C2C(C)C1=O (stereo not given),0.59,-0.414,-0.0676,0.0477,0.363,1.07,0.972,1.78 (inactive),0.0861,0.376
